Screening data: PubChem, National Center for Advancing Translational Sciences (NCATS)
A selection: hits, their analogues and other compounds. The true share with any hit is near 7.4%.
Rab9 prom act: activators of Rab9 promoter; Huh7 Rab9 promoter-luciferase reporter, luminescence, 24 h; 320,000 compounds, 2.8% hits; Potency, µM (doses to about 9.22 µM), for the others: at the highest dose activation, negative = inhibition, actives largely listed as activators; further: % of control where 0% means no effect; nearly all actives have a fitted effect of over 60% in size
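Huh7 reporter line, Rab9 promoter upstream of luciferase. Compound exposure 24 h at 37 °C in reduced-serum medium with 10% FBS. Read-out: luminescence.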
NPC1 promoter act: activators of NPC1 promoter; Potency, µM (doses to about 9.22 µM), for inactives: at the highest dose activation, usual class: activators; 320,000 compounds, 2.4% hits; Huh7 NPC1 promoter luciferase reporter, 24 h; further: % of control where 0% means no effect; nearly all actives have a fitted effect of over 60% in size
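Readout is luciferase luminescence, reflecting NPC1 promoter activation in stably transfected Huh7 cells after 24 h compound exposure at 37 °C in reduced-serum medium with 10% FBS.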
ELG1 genotox: induces genotoxicity in HEK293T cells with luciferase-tagged ELG1 | 330,000 compounds, 1.3% hits | AID 504466 | HEK293T ELG1-luciferase reporter, luminescence, 16 h | Potency, µM (doses to about 46 µM), for the others: at the top dose activity change, positive = activation, actives largely listed as activators; further: % of control where 0% means no effect; nearly all actives have a fitted effect of over 60% in size
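Genotoxicity was scored as increased ELG1-luciferase reporter signal, measured by ONE-Glo luminescence (30 min, room temperature). Compound or vehicle exposure of the HEK293T reporter cells lasted 16 hr at 37°C.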
SMN2 splice enh: enhancers of SMN2 splice variant expression | HEK293 SMN2-luciferase splicing reporter, luminescence, 30-36 h | Potency, µM (titrated, usually from 46.1 µM), for inactives: at the highest dose activity change, positive = activation, actives largely listed as activators | 210,000 compounds, 2.8% hits; further: % of control where 0% means no effect; nearly all actives have a fitted effect of over 55% in size
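HEK293 cells carry an SMN2 […]–luciferase reporter in which exon 7 inclusion puts luciferase in frame. Cells were plated 10-12 h before compound addition, then incubated 30-36 h at 37C. ONE-Glo luminescence was read; sodium butyrate at 4.5 mM final served as control.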
FLuc counter: counter-screen for miR-21 project: firefly luciferase inhibitors or activators | purified FLuc, Km substrates, luminescence inhibition | 360,000 compounds, 6.9% hits | AID 588342 | Potency, µM (top dose mostly 57.5 µM), inactives show at the highest dose activity change, negative = inhibition, most hits filed as inhibitors;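 further: plate controls were vehicle for no effect and reference inhibitor for full effect; nearly all actives have a fitted effect of over 55% in size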
Target sequence (P08659 whole entry, looked up): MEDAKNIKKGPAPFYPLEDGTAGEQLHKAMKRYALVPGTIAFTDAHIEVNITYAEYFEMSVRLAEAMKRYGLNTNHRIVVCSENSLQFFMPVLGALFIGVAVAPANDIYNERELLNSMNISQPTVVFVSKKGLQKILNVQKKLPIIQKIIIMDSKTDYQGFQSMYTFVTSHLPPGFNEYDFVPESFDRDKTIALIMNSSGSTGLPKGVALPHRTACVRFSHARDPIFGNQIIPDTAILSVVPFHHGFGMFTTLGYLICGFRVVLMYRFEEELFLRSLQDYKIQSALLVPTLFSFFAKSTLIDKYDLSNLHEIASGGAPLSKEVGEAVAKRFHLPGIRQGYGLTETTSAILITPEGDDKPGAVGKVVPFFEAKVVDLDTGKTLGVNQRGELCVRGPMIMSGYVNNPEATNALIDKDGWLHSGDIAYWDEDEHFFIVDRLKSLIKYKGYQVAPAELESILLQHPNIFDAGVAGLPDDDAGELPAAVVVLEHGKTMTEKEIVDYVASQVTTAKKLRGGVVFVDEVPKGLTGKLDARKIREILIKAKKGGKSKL
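Purified P. pyralis luciferase (10nM final) with 10uM D-luciferin and 10uM ATP (Km levels) in 50mM Tris acetate pH 7.5, 10mM Mg acetate, 0.01% Tween-20, 0.05% BSA; qHTS 6-point titration, ~60 µM downward; luminescence read.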
KinaseGlo FLuc: Kinase-Glo luciferase inhibition (counter-screen); Kinase-Glo luciferase, ATP luminescence, 8 min; Potency, µM (doses to about 38.3 µM), for inactives: top-dose activity change, negative = inhibition, most hits filed as inhibitors; 200,000 compounds, 0.28% hits; AID 1379; further: on the % scale 0 is the no-effect control and ±100 the full control effect; nearly all actives have a fitted effect of over 60% in size
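Recombinant Kinase-Glo luciferase, 10 uM ATP (linear range), luciferin; imidazole pH 7.2 / KCl / MgCl2 / Tween / BSA buffer; 8 min RT; luminescence.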
Numbers without * were called inactive; ? = inconclusive; . = not tested or not shown; [ ] = another dose, or the depositor's remark. The call rests on the fitted dose curve; in most records, active means well fitted curve in the direction sought with a large enough effect; inconclusive means small, poorly fitted or top-dose-only effect, or another doubt; inactive means no such curve, though single readings can be large; an effect the other way counts as inactive or inconclusive. Potency means the concentration at half of the fitted maximal effect.

SMILES | Rab9 prom act | NPC1 promoter act | ELG1 genotox | SMN2 splice enh | FLuc counter | KinaseGlo FLuc
Cc1ccc(N2C(=O)c3n[nH]c(C)c3C2c2ccco2)cc1 (centres undefined) | 23% | ? | ? | ? | 8.5µM* | 1%
Cc1cc(-c2ccccc2)nc(-c2ccccc2)c1C | ? | 12% | 21µM* | . | 0.17µM* | 13µM*
CS(=O)(=O)c1ccc(Cl)c(NC(=O)C2CCN(S(=O)(=O)c3cccs3)CC2)c1 | 1% | -3% | -5% | . | -1% | .
O=C(Nc1ccccc1-c1nc2ccccc2s1)C1=COCCO1 | -3% | -5% | -3% | -18% | 4% | 4%
COc1cc(/C=N/N=C(/N)c2nonc2N)cc(Br)c1OCc1ccccc1C | -6% | 1% | 2% | -23% | -1% | -3%
O=C(Nc1ccc2oc(=O)c(C(=O)O)cc2c1)Oc1ccccc1 | . | . | . | -14%[9.22 µM] | . | -9%[7.66 µM]
CC(=O)NNc1ncnc2ccccc12 | 0% | 1% | 1% | 10% | -13% | -1%
CN(C)C(=O)c1ccc(-c2nc(NCc3cccnc3)c3ccccc3n2)cc1 | . | . | . | 23% | . | -10%
CCOCCCNC(=O)c1c(NC(=O)c2cc(=O)c3ccccc3o2)sc2c1CCC2 | . | . | . | 8% | -6% | .
Cn1c(SCc2ccccc2C#N)nnc1-c1ccncc1 | 1% | -5% | 1% | . | 2% | .
CC(=O)c1cccc(NC(=O)C23CC4CC(C2)CC(n2cncn2)(C4)C3)c1 | 0% | -4% | 1% | -2% | 0% | 1%
O=C(Nc1ccc(N2CCCC2)cc1)C(Cl)c1ccccc1 (centres undefined) | 25% | -1% | 11% | -10% | 8.5µM* | ?
CCCc1nn(C)c(C(=O)Nc2ccc3ccccc3c2)c1Cl | ? | ? | ? | 14µM* | 11µM* | -4%
COc1ccc(OC(=O)c2nc(SCc3ccccc3F)ncc2Cl)cc1 | . | . | . | -8% | 1% | .
Cc1ccccc1Cn1c(SCc2ccc(C(=O)N3CCCCC3)cc2)nc2ccncc21 | . | . | . | -64% | ? | .
O=C(O)c1ccccc1C(=O)Nc1ccc(Oc2ccccc2)cc1 | 1% | 0% | 1% | . | 27µM* | .
O=C(Cc1csc(NC(=O)Nc2cccc(Cl)c2)n1)NCc1cccnc1 | 14% | 11% | -8% | . | 6.7µM* | .
COc1cccc(CC(=O)NCc2ccc3c(c2)CCN3C(C)=O)c1 | . | . | . | . | 2% | .
CCc1ccc(/C=C2\SC(=S)N(CCC(=O)NCCCN3CCOCC3)C2=O)cc1 | -14% | 15% | 9% | . | 6.7µM* | .
COc1ccc(C(=O)COC(=O)c2ccco2)cc1 | 3% | ? | ? | 12% | 1.1µM* | -24%
O=C(CC(=O)c1ccccc1)c1ccccc1 | . | . | . | 13µM* | . | -13%
O=C(O)c1cccc(NC(=O)c2ccc(Cl)c(S(=O)(=O)N3CCCCCC3)c2)c1 | 0.35µM* | 0.32µM* | 2.3µM* | 8.9µM* | 0.11µM* | 0%
COc1ccc(CCNC(=O)C(C)n2nc(C)c3sc4ccccc4c3c2=O)c(OC)c1 (centres undefined) | . | . | . | . | 9.5µM* | .
COc1ccc(NCc2ccc(OC)c(OC)c2)cc1 | 14% | 3% | 8% | -11% | ? | -1%
COc1cccc(-c2cn3nc4c(nc3n2)CCCC4)c1 | 0.71µM* | 0.63µM* | ? | 1.6µM* | 0.76µM* | 10µM*
SMILES | Rab9 prom act | NPC1 promoter act | ELG1 genotox | SMN2 splice enh | FLuc counter | KinaseGlo FLuc
O=C(COC(=O)Cc1ccc(Cl)cc1)NC1CCCC1 | -1% | -8% | 1% | . | 5% | .
O=[N+]([O-])c1cccc(S(=O)(=O)Nc2ccc(-c3ccc(N4CCCC4)nn3)cc2)c1 | -3% | 5% | 14% | . | 30µM* | .
O=C(C1CC(=O)N(c2ccccc2)C1)N1CCN(c2ccccc2)CC1 (centres undefined) | 0% | -5% | 2% | . | 1% | .
Oc1ccc(-c2cn3c(n2)SCC3)cc1 | 4% | 10% | 17% | 9% | ? | -4%
CCOC(=O)/C(=N/Nc1ccccc1)c1csc(Nc2ccccc2)n1 | -4% | -2% | 3% | 7% | ? | -3%
CCOC(=O)N1CCN(C(=O)CSc2ccc(-c3ccc(OC)c(OC)c3)nn2)CC1 | 5% | 2% | -14% | 2% | 17µM* | 0%
CC1(C)CNc2cc([N+](=O)[O-])ccc2S1 | ? | ? | ? | 14% | 27µM* | 1%
Cc1cccc(C)c1NC(=O)C(c1ccc([N+](=O)[O-])cc1)N(C)C(=O)c1ccccn1 (centres undefined) | -2% | -1% | -2% | -11% | -4% | 4%
CC(C)Oc1ccc(N2C(=O)c3ccccc3C2=O)cc1 | 0% | 1% | ? | -18% | 7.6µM* | -1%
CC(C)c1nnc(NC(=O)c2cccc(NC(=O)C(F)(F)F)c2)s1 | 1.3µM* | 3.5µM* | ? | 14µM* | 21µM* | 4%
COC(=O)c1ccccc1NC(=O)COC(=O)c1ccco1 | -1% | -3% | 0% | -27% | 6% | 12%
O=C(Nc1ccccc1C(=O)N/N=C/c1ccncc1)c1ccccc1 | ? | ? | -14% | . | 1.9µM* | 1.8µM*
COc1ccc(C(=O)Nc2cc(C(=O)O)cc(C(=O)O)c2)cc1Cl | -9% | -6% | -4% | 3% | -1% | 4%
O=C(Nc1sc2c(c1C(=O)Nc1cccc(Cl)c1)CCCC2)c1cccs1 | . | . | . | -4% | -19% | .
Cc1cc(C)nc(N/N=C/c2cccc(Cl)c2)n1 | 27% | 10% | 13% | ? | ? | -2%
COc1ccc(NC(=O)CSc2nnnn2C)c([N+](=O)[O-])c1 | -4% | -3% | 0% | -15% | -2% | 2%
Oc1ccccc1-n1c(-c2ccccc2)ccc1-c1ccccc1 | 0% | -2% | -6% | . | -3% | .
COC(=O)[C@@]1(Cc2ccccc2)[C@H]2c3cc(C(=O)N(C)C)n(C[C@H](O)CO)c3C[C@H]2CN1C(=O)c1ccccc1 | . | . | . | -3% | . | 0%
CC(C)(C)c1ccc(C(=O)Nc2ccc(N3CCOCC3)cc2)cc1 | -8% | -2% | -9% | -25% | ? | 0%
